NR2F2 inh = inhibitors of human COUP-TFII (NR2F2); hit rate 0.7% among 370,000; inhibition, % at 8.6 µM; HEK293T NGFI-A luciferase reporter, luminescence; P24468;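 active = inhibition above a per-plate cutoff, mean inhibition of test wells between control levels plus 3 SD, cut at about 38% in these data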;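 also: cells cotransfected with COUP-TFII expression vector driving the NGFI-A reporter; 0% = median of COUP-TF2 test wells and 100% = reporter-only cells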
Target sequence (P24468 whole entry, looked up): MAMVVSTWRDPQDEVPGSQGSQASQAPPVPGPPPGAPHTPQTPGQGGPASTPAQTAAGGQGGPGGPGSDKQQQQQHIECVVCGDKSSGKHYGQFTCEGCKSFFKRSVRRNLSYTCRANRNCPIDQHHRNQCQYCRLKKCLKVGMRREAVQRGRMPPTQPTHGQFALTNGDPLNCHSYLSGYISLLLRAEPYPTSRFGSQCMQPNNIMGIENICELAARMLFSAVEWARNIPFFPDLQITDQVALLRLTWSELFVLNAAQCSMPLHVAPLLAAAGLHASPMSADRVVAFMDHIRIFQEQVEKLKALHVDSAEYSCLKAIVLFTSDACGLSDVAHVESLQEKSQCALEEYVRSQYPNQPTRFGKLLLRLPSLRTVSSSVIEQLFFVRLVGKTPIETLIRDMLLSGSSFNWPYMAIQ
SRC1 inh = human NCOA1 inhibition; Q15788; HEK293 GAL4-SRC1 luciferase reporter, luminescence; inhibition, % at 3.6 µM; hit rate 0.12% among 360,000;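 active = inhibition above the campaign mean plus 3 SD, with each screening campaign given its own cutoff, cut at about 60% in these data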;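 also: 0% = DMSO treated cells and 100% = gossypol at 36 µM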
SRC2 inh = inhibits human steroid receptor coactivator 2; Q15596; HEK293 GAL4-SRC2 luciferase reporter, luminescence; inhibition, % at 9 µM; hit rate 0.17% among 370,000; AID 651957;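 active = inhibition above the mean inhibition of all tested compounds plus 3 SD, set per campaign, cut at about 52% in these data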;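 also: 0% = DMSO treated cells and 100% = cells given Gossypol at 36 µM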
Gli-Sufu block = Gli-Sufu pathway antagonism. Sufu-KO-LIGHT fibroblasts, Gli luciferase reporter luminescence. inhibition, % at 5 µM. hit rate 0.74% among 340,000. AID 588413;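 active = inhibition above about 55%, limit read from the data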;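 also: 0% = DMSO-treated cells and 100% = wells with medium but no cells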
SRC3 inh = inhibitors of human steroid receptor coactivator 3 (SRC3); inhibition, % at 3.6 µM; HEK293 GAL4-SRC3 luciferase reporter, luminescence; hit rate 0.17% among 360,000; Q9Y6Q9;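 active = inhibition above a per-campaign cutoff, the mean of all compounds plus 3 SD, cut at about 60% in these data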;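 also: 0% = DMSO-treated cells and 100% = gossypol-treated cells at 36 µM; higher means less SRC3-driven luciferase light from the GAL4 reporter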
LRH-1 inv ag = suppresses constitutive activity of human LRH-1 | O00482 | HEK293T StAR-luciferase reporter, LRH-1 transfected, 24 h | inhibition, % at 3.6 µM | hit rate 0.13% among 360,000;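 active = inhibition above the mean inhibition of all tested compounds plus 3 SD, cut at about 73% in these data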;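 also: 0% = DMSO wells and 100% = reporter-only cells lacking LRH-1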
* hit, by the source's call; nt = no result given. Rows were chosen to be rich in hits. Some 1.3% of all compounds tested hit in one or more screens of this group.

SMILES	NR2F2 inh	SRC1 inh	SRC2 inh	Gli-Sufu block	SRC3 inh	LRH-1 inv ag
Oc1c(CN2CCCCC2)cc(COCc2ccccc2)c2cccnc12	-3.4	15.6	-3.5	92.3*	41.3	14.3
N#CC1=C(N)C(C#N)(C#N)C(c2cccnc2)C2CC(c3ccccc3)CC=C12 (stereo unspecified)	nt	65.2*	nt	3.4	62.5*	28.1
Cc1cc(N2CCNC[C@@H]2C)ccc1N1CCN(Cc2ccccc2)[C@H](C)C1	-14.2	nt	-19.1	nt	nt	nt
CCC(=O)N1CCN(c2nc3ccccc3s2)CC1	-24.5	-63.5	-47.6	0.9	-82.6	-118.2
COc1ccc(-c2cc(-c3nnc(SCC(=O)NC4CCCCC4)n3N)[nH]n2)cc1	-9.3	nt	-52.5	nt	nt	nt
C[C@@H](/C=C/C(=O)OC(C)(C)C)Sc1ccc(C(C)(C)C)cc1	-16.6	nt	-33.3	nt	nt	nt
COc1cccc(/C=N/Nc2nccnc2Cl)c1O	-59.8	7.5	4.9	68.2*	44.5	31.6
COC(=O)[C@]12C[C@H](CC(=O)NCCC(C)C)C(=O)N(CCC3=CCCCC3)C1=C[C@H](C(C)C)O[C@@H]2C1CC1	1.6	nt	-11.5	nt	nt	nt
COc1ccc(S[C@]2(C(=O)N3CCOCC3)CC(=O)N(C(=O)/C=C/c3ccccc3)[C@@H]2c2ccc(OC)cc2)cc1	11.9	nt	25.4	nt	nt	nt
Oc1c(CN2CCN(c3ccccn3)CC2)cc(Cl)c2cccnc12	nt	15.7	nt	70.6*	12.2	46.3
COc1ccc(CCN2CC(C(=O)NCCc3ccc(F)cc3)CCC2=O)cc1 (stereo unspecified)	-17.1	-7.5	-7.0	3.6	-15.4	-0.9
Cc1ccc(N(Cc2cc(=O)[nH]c3ccccc23)C(=O)CCl)c(C)c1	8.0	27.1	68.6*	4.5	41.6	59.8
O=S(=O)(Nc1cccc2ncccc12)c1cccs1	nt	-64.1	nt	87.4*	-70.0	-4.0
Clc1ccc(/C=N/N2CCN(Cc3ccccc3Cl)CC2)cc1	11.4	-11.0	7.4	6.1	11.2	19.3
COc1ccc(NC(=O)C(=O)NCC2CCCN2S(=O)(=O)c2ccc(C)cc2)cc1 (stereo unspecified)	-56.4	1.4	15.6	69.2*	26.2	31.8
CNC(=S)N/N=C/c1c(C(=O)OC)cnn1-c1ccc(Cl)cc1	-2.8	nt	nt	nt	nt	nt
CCCCNC(=O)O[C@H]1CC[C@@]23CCCN2C(=O)CCC[C@H]3C1	5.0	nt	nt	nt	nt	nt
C=C1C(=O)C23CCC4C(C)(C(=O)OC)CCCC4(C)C2CCC1(O)C3 (stereo unspecified)	78.4*	35.9	68.2*	43.8	10.0	42.5
COC(=O)c1cc2sccc2n1Cc1nc(-c2ccc(OC)cc2)oc1C	39.0*	-17.6	-12.7	3.5	-1.3	-12.2
COc1cccc(/C=N/Nc2ncnc3scc(-c4ccccc4)c23)c1O	-6.3	84.6*	27.6	88.1*	87.5*	97.8*
COc1ccccc1-c1nnc(Nc2nc3c(OC)cccc3s2)o1	-27.1	-72.2	-22.4	89.1*	-25.4	36.0
CC1CCC(C(C)C)C(OC(=O)Cn2c(-c3ccc(F)cc3)[n+](C)c3ccccc32)C1 (stereo unspecified)	25.3	39.8	35.7	80.9*	67.0*	67.4
COc1ccc(NS(=O)(=O)c2ccc(O)c(NC(=O)c3ccc(S(=O)(=O)N4CCCCCC4)cc3)c2)cc1	-0.6	11.4	4.0	2.7	7.9	-2.9
CCC(C)Sc1cc(-c2nc3ccc(C)cn3c2NCc2ccccc2)ccc1OC (stereo unspecified)	14.0	16.1	16.9	66.5*	12.9	15.4
Cc1cc(C)c(C(=O)/C=C/c2cccc3ccccc23)c(=O)[nH]1	20.5	55.6	66.3*	4.9	78.0*	55.1
SMILES	NR2F2 inh	SRC1 inh	SRC2 inh	Gli-Sufu block	SRC3 inh	LRH-1 inv ag
O=C(N/N=C/c1c[nH]c2ccccc12)c1ccn(Cc2ccc(Cl)cc2Cl)n1	4.2	-2.9	6.8	12.5	-3.5	19.6
COCC#Cc1ccc(CC[C@H]2O[C@H]3CC[C@@H](CO)O[C@H]3C[C@H]2n2cc(C3CC3)nn2)cc1	-2.5	nt	-3.0	nt	nt	nt
CC(NC(=O)CCc1nnc(-c2ccc(-c3ccccc3)cc2)o1)c1nc2ccccc2[nH]1 (stereo unspecified)	34.8	-19.8	67.0*	5.4	-6.6	3.5
COc1cccc(/C=N/NC(=O)c2cc3cc([N+](=O)[O-])ccc3s2)c1O	11.7	4.0	10.4	76.9*	20.5	3.1
COc1cccc(/C=N/Nc2cc(-n3nc(C)cc3-c3ccccc3)ncn2)c1O	-8.3	4.5	12.1	40.7	38.6	1.0
CCc1ccc(-c2nc(CSCC(=O)NC3CC3)c(C)o2)cc1	21.7	19.5	55.7*	79.6*	19.8	18.5
Cc1ccc2cccc(NS(=O)(=O)c3ccccc3)c2n1	-2.5	nt	74.8*	53.9	nt	nt
CC1CCC(NC(=O)c2cccc(S(=O)(=O)N3CCN(C)CC3)c2)CC1 (stereo unspecified)	6.0	-21.9	-28.8	-19.1	-36.0	-21.8
N#CC1=C(N)C(C#N)(C#N)[C@H](c2cccnc2)[C@H]2CN(C(=O)OCc3ccccc3)CC=C12	8.5	-16.6	-17.3	-10.2	2.2	10.7
CN(C)C1CCN(Cc2cc(COCc3ccccc3)c3cccnc3c2O)C1 (stereo unspecified)	nt	11.0	nt	57.0*	15.9	12.5
CSc1ccc(-c2nc(CSCC(=O)NC3CC3)c(C)o2)cc1	-16.9	1.5	20.1	70.3*	-0.4	3.7
C=CCN1[C@@H](Cc2ccccc2)COc2cccc(F)c2S1(=O)=O	6.5	nt	2.1	nt	nt	nt
C[C@H]1COC(=O)[C@@H](NC(=O)OCC2c3ccccc3-c3ccccc32)C/C=C\C[C@H](CC(=O)NCCO)C(=O)N1	0.3	-4.2	1.0	48.5	-1.2	14.4
c1csc(CNc2ccc3c(c2)OCCO3)c1	63.8*	53.6	39.4	43.0	51.8	53.3
O=C(CSCc1ccc(Cl)cc1Cl)Nc1ccc(O)cc1C(=O)O	22.0	-12.9	13.1	-2.6	-22.5	-14.8
Oc1ccccc1/C=N/Nc1nccnc1Cl	-57.1	-16.2	-13.8	56.9*	-33.8	-110.9
N#C/C(=C/c1ccc(N2CCCC2)c([N+](=O)[O-])c1)c1nc2ccccc2[nH]1	-4.3	-21.9	-7.4	-29.6	-16.1	-28.4
CCCCNC(=O)NCCCN1CCN(c2ccc(F)cc2)CC1	1.0	nt	19.1	nt	nt	nt
COc1ccc(-c2cc(-c3nc4ccccn4c3NCc3ccccc3)ccc2OC)cc1	101.0*	15.2	90.7*	89.6*	63.7*	91.2*
COc1cc(O)c(C(CC(=O)N2CC(C)OC(C)C2)c2ccc3c(c2)OCO3)c(OC)c1 (stereo unspecified)	9.2	nt	nt	nt	nt	nt
CCOC(=O)N1C(=O)C[C@](Sc2ccc(OC)cc2)(C(=O)N2CCN(c3ncccn3)CC2)[C@H]1c1ccc(OC)cc1	-4.9	nt	7.1	nt	nt	nt
CCc1cccc2sc(N3CCN(C(=O)c4ccc([N+](=O)[O-])o4)CC3)nc12	nt	-2.1	nt	76.3*	4.5	41.4
COc1cccc(/C=N/Nc2ncnc(Cl)c2N)c1O	-4.3	2.3	30.4	79.3*	65.7*	-14.1
Brc1ccccc1Cn1nnc(-c2ccc(N3CCOCC3)cc2)n1	-11.6	nt	-27.3	nt	nt	nt
COC(=O)[C@]12C[C@H](CC(=O)NCc3ccc(C)o3)C(=O)N(CCc3ccc(OC)c(OC)c3)C1=C[C@H](C1CCCC1)O[C@@H]2C	13.4	nt	-7.1	nt	nt	nt
